# According to PubChem BioAssay (EPA / NIEHS):
# Records with an inconclusive call do not appear. Activity calls are given as the source filed them. The calls were made as follows, unless noted: active = hit-call score of the fitted dose curve at least 0.9, where 1 is the maximum; inactive = score below 0.9.
# Experiments:
# [1] = read-out: Signal transducer and activator of transcription 3 (Homo sapiens) (UniProt P40763); assay: LTEA_HepaRG_STAT3: Life Technologies and Expression Analysis (LTEA) Assay for Signal transducer and activator of transcription (STAT3) using HepaRG (AID 2283529); conditions: mRNA level, 48 h; actives raise or lower the signal
# How it was run: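 STAT3 transcript quantified by qRT-PCR against three housekeeping genes (ACTB, GAPDH, POLR2A), fitted both directions relative to DMSO. HepaRG cultures exposed 48 h to eight half-log concentrations, top 100 uM, 0.5% DMSO, serum-free induction medium.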
# [2] = read-out: solute carrier (SLCO1B1), SLCO1B1 (gene 10599); assay: LTEA_HepaRG_SLCO1B1: Life Technologies and Expression Analysis (LTEA) Assay for solute carrier (SLCO1B1) using HepaRG (AID 2283530); conditions: mRNA level, 48 h; actives raise or lower the signal
# How it was run: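 Gain or loss of SLCO1B1 mRNA is fitted against the 0.5% DMSO vehicle in human HepaRG liver cells treated 48 h at up to 100 uM in half-log steps. Expression comes from qRT-PCR normalized to endogenous controls.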
# [3] = read-out: sulfotransferase 2A1 (SULT2A1), SULT2A1 (gene 6822); assay: LTEA_HepaRG_SULT2A1: Life Technologies and Expression Analysis (LTEA) Assay for sulfotransferase 2A1 (SULT2A1) using HepaRG (AID 2283531); conditions: mRNA level, 48 h; actives raise or lower the signal
# How it was run: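 Cells were plated and cultured 48 h, switched to serum-free induction medium, then dosed in duplicate for 48 h (8 concentrations, max 100 uM). RNA was isolated and SULT2A1 expression measured by qRT-PCR; gain or loss of signal fitted relative to DMSO.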
# [4] = read-out: Transforming Growth Factor (TGFB1), TGFB1 (gene 7040); assay: LTEA_HepaRG_TGFB1: Life Technologies and Expression Analysis (LTEA) Assay for Transforming Growth Factor (TGFB1) Transporter using HepaRG (AID 2283533); conditions: mRNA level, 48 h; actives raise or lower the signal
# How it was run: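 Expression change of TGFB1 in human HepaRG cells is measured after a 48 h chemical exposure, up to 100 uM in 0.5% DMSO vehicle. Curves are fitted in both directions relative to the DMSO baseline.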
# TIMP1, TIMP1 (gene 7076) = assay: LTEA_HepaRG_TIMP1: Life Technologies and Expression Analysis (LTEA) Assay for TIMP1 using HepaRG (AID 2283534); conditions: mRNA level, 48 h; actives raise or lower the signal;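 also: TaqMan qRT-PCR signal normalized to ACTB GAPDH and POLR2A housekeeping genes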
# How it was run: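 We dosed human liver HepaRG cultures for 48 hours with up to 100 uM test chemical and measured TIMP1 expression by qRT-PCR. Activity in either direction is fitted relative to the 0.5% DMSO vehicle.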
# [5] = read-out: Tumor necrosis factor receptor 1 (TNFRSF1A), TNFRSF1A (gene 7132); assay: LTEA_HepaRG_TNFRSF1A: Life Technologies and Expression Analysis (LTEA) Assay for Tumor necrosis factor receptor 1 (TNFRSF1A) using HepaRG (AID 2283535); conditions: mRNA level, 48 h; actives raise or lower the signal
# How it was run: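 Expression of TNFRSF1A in human HepaRG liver cells was measured by qRT-PCR 48 h after chemical dosing (maximum 100 uM). Bidirectional curve fitting used 0.5% DMSO as baseline.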
# [6] = read-out: Thyroid Hormone Responsive (THRSP), THRSP (gene 7069); assay: LTEA_HepaRG_THRSP: Life Technologies and Expression Analysis (LTEA) Assay for Thyroid Hormone Responsive (THRSP) using HepaRG (AID 2283536); conditions: mRNA level, 48 h; actives raise or lower the signal
# How it was run: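 THRSP transcript quantified by Fluidigm qRT-PCR against three housekeeping genes after 48 h chemical exposure of HepaRG cells in serum-free induction medium; eight-point half-log series, top 100 uM, 0.5% DMSO vehicle, duplicate wells.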
# [7] = read-out: Cellular tumor antigen p53 (Homo sapiens) (UniProt P04637); assay: LTEA_HepaRG_TP53: Life Technologies and Expression Analysis (LTEA) Assay for Tumor Protein P53 (TP53) using HepaRG (AID 2283537); conditions: mRNA level, 48 h; actives raise or lower the signal
# How it was run: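 Differentiated HepaRG cells in serum-free induction medium exposed 48 h in duplicate to 8 half-log concentrations, top 100 uM, 0.5% DMSO. TP53 mRNA by TaqMan qRT-PCR (Fluidigm), normalized to ACTB, GAPDH, POLR2A; fitted bidirectionally versus DMSO.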
# [8] = read-out: UDP glucuronosyltransferase (UGT1A1), UGT1A1 (gene 54658); assay: LTEA_HepaRG_UGT1A1: Life Technologies and Expression Analysis (LTEA) Assay for UDP glucuronosyltransferase (UGT1A1) using HepaRG (AID 2283538); conditions: mRNA level, 48 h; actives raise or lower the signal
# How it was run: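 Cells are plated, cultured 48 h, switched to serum-free induction medium, then dosed 48 h at eight concentrations (max 100 uM, 0.5% DMSO). RNA is isolated and UGT1A1 expression measured by qRT-PCR; changes versus DMSO are fitted in both directions.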
# [9] = read-out: UDP glucuronosyltransferase (UGT1A6), UGT1A6 (gene 54578); assay: LTEA_HepaRG_UGT1A6: Life Technologies and Expression Analysis (LTEA) Assay for UDP glucuronosyltransferase (UGT1A6) using HepaRG (AID 2283539); conditions: mRNA level, 48 h; actives raise or lower the signal
# How it was run: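 Endpoint is UGT1A6 transcript induction or loss in a human liver cell line, quantified by TaqMan qRT-PCR 48 h after dosing. Concentrations ran from 100 uM downward in half-log steps in 0.5% DMSO; activity was fitted in both directions versus vehicle.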
# [10] = read-out: X-box binding protein 1 (XBP1), XBP1 (gene 7494); assay: LTEA_HepaRG_XBP1: Life Technologies and Expression Analysis (LTEA) Assay for X-box binding protein 1 (XBP1) using HepaRG (AID 2283540); conditions: mRNA level, 48 h; actives raise or lower the signal
# How it was run: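 Human HepaRG monolayers receive test chemical for 48 h across an eight-point half-log series starting at 100 uM. XBP1 mRNA gain or loss is scored against DMSO by qRT-PCR.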
# [11] = LTEA_HepaRG_LDH_cytotoxicity: Cytotoxicity Assessment in the Life Technologies and Expression Analysis (LTEA) Assay (AID 2283563; active = hit-call score of the fitted dose curve at least 0.9, where 1 is the maximum;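 as to AC50: LDH activity released into spent culture medium as a marker of cell death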)
# How it was run: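 Human HepaRG hepatic cells are treated with test chemicals for 48 h at up to 100 uM in 0.5% DMSO. Cytotoxicity is scored from medium LDH against the vehicle control.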
# [12] = ATG_XTT_Cytotoxicity: Cytotoxicity Assessment in the Attagene TRANS-FACTORIAL HepG2 Assay (AID 2283584; active = hit-call score of the fitted dose curve at least 0.9, where 1 is the maximum)
# How it was run: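 Transfect HepG2 with GAL4-UAS reporter units, dose compound, incubate 24 h, then measure viable cell number by XTT. Fit concentration response against DMSO baseline.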
# [13] = molecular target: Cellular tumor antigen p53 (Homo sapiens) (UniProt P04637); assay: TOX21_p53_BLA_p2_ratio: Tox21 HCT-116 p53 Agonism Beta-lactamase Assay, Ratio, Phase 2 (AID 2283592; active = hit-call score of the fitted dose curve at least 0.9, where 1 is the maximum)
# Cellular tumor antigen p53 (Homo sapiens), sequence (P04637 whole entry, looked up): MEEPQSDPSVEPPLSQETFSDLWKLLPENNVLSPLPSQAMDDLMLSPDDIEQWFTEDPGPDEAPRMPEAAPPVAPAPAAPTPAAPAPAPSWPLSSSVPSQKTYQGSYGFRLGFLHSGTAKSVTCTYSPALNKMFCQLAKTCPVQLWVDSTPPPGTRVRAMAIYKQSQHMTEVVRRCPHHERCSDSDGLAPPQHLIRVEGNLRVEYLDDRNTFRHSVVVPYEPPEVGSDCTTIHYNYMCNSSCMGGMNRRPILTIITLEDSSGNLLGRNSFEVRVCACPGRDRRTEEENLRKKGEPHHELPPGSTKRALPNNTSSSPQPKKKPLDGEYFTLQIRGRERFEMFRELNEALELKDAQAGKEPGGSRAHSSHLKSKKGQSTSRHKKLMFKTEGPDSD
# How it was run: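 Cleaved-to-uncleaved substrate ratio (460 vs 530 nm) measured in HCT116 cells with an inducible beta-lactamase reporter linked to p53 activity. Compounds incubated 16 h at 37C before 2 h room-temperature CCF4-AM loading.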
# [14] = TOX21_p53_BLA_p3_viability: Viability Assessment in the Tox21 HCT-116 p53 Agonism Beta-lactamase Assay, Phase 3 (AID 2283593; active = hit-call score of the fitted dose curve at least 0.9, where 1 is the maximum;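 also: cells exposed to compound for 16 h before reading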)
# How it was run: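 Cellular ATP was quantified by CellTiter-Glo luminescence, read after 30 min at room temperature. Beforehand, HCT116 cells (4000/well) received compound 5 h post-seeding, 217-fold diluted from DMSO, then incubated 16 h at 37C.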
# [15] = molecular target: Cellular tumor antigen p53 (Homo sapiens) (UniProt P04637); assay: TOX21_p53_BLA_p3_ratio: Tox21 HCT-116 p53 Agonism Beta-lactamase Assay, Ratio, Phase 3 (AID 2283596; active = hit-call score of the fitted dose curve at least 0.9, where 1 is the maximum)
# How it was run: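 Cells were seeded at 4000/well, rested 5 h at 37C, then dosed with DMSO compound solutions (217-fold dilution) for 16 h. CCF4-AM substrate was loaded for 2 h at room temperature, and the 460/530 nm emission ratio was fitted for gain of signal versus DMSO.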
# [16] = TOX21_p53_BLA_p4_viability: Viability Assessment in the Tox21 HCT-116 p53 Agonism Beta-lactamase Assay, Phase 4 (AID 2283597; active = hit-call score of the fitted dose curve at least 0.9, where 1 is the maximum;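 also: hits lower the luminescence signal meaning cytotoxicity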)
# How it was run: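 Viability is taken as cellular ATP: after 16 h compound exposure of HCT116 cells and a 2 h room-temperature CCF4-AM substrate step, CellTiter-Glo reagent is added and luminescence is measured 30 min later.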
# [17] = molecular target: Cellular tumor antigen p53 (Homo sapiens) (UniProt P04637); assay: TOX21_p53_BLA_p5_ratio: Tox21 HCT-116 p53 Agonism Beta-lactamase Assay, Ratio, Phase 5 (AID 2283599; active = hit-call score of the fitted dose curve at least 0.9, where 1 is the maximum)
# How it was run: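 Beta-lactamase reporter ratio (blue 460 nm over green 530 nm, 405 nm excitation) after 2 h CCF4-AM loading, in HCT-116 cells exposed 16 h at 37 C to compounds pinned at 217-fold dilution. Increases relative to DMSO baseline scored.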
# [18] = TOX21_p53_BLA_p2_viability: Viability Assessment in the Tox21 HCT-116 p53 Agonism Beta-lactamase Assay, Phase 2 (AID 2283591; active = hit-call score of the fitted dose curve at least 0.9, where 1 is the maximum;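 also: compound exposure lasted 16 h at 37 °C; actives lower the ATP signal meaning cytotoxicity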)
# How it was run: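 Cytotoxicity readout: CellTiter-Glo ATP luminescence, 30 min at room temperature, after the beta-lactamase read. Cells were HCT116 exposed 16 h at 37C to compounds pin-transferred at 217-fold dilution from DMSO stocks.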
# [19] = read-out: Transforming Growth Factor (TGFA), TGFA (gene 7039); assay: LTEA_HepaRG_TGFA: Life Technologies and Expression Analysis (LTEA) Assay for Transforming Growth Factor (TGFA) using HepaRG (AID 2283532); conditions: mRNA level, 48 h; actives raise or lower the signal
# How it was run: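 TGFA transcript quantified by qRT-PCR (Fluidigm arrays) against three housekeeping genes, after 48 hours chemical treatment of HepaRG cells. Top concentration 100 uM with half-log dilutions, 8 points, duplicates, 0.5% DMSO.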
# Signal transducer and activator of transcription 3 (Homo sapiens), sequence (P40763 whole entry, looked up): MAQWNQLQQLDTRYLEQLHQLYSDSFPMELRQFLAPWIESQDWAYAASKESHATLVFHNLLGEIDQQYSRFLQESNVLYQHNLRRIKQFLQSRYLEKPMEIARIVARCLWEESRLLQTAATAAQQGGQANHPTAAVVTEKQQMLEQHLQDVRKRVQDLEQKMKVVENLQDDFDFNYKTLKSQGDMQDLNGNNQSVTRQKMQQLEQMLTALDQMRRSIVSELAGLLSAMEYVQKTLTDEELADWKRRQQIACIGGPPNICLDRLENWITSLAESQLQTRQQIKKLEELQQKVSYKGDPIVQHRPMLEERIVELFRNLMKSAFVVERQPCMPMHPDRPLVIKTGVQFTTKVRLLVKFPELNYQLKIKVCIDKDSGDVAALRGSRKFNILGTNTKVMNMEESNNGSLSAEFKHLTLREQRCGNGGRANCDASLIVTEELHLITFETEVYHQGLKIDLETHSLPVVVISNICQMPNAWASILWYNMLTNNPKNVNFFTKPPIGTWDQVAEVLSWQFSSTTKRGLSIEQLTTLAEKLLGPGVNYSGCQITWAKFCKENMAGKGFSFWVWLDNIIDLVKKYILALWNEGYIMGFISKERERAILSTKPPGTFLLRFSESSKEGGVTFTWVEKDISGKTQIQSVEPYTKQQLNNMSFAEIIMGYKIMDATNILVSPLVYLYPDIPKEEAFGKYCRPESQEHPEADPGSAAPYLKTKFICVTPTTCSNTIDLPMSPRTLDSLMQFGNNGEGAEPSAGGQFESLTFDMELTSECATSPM
smiles,measurement,setting,value
CC1(C)CC(N=C=O)CC(C)(CN=C=O)C1 (stereo not drawn),outcome,[1],inactive
same,outcome,[2],inactive
same,outcome,[3],inactive
same,outcome,[4],inactive
same,outcome,"TIMP1, TIMP1 (gene 7076)",inactive
same,outcome,[5],inactive
same,outcome,[6],inactive
same,outcome,[7],inactive
same,outcome,[8],inactive
same,outcome,[9],inactive
same,outcome,[10],inactive
same,outcome,[11],inactive
same,outcome,[12],inactive
same,outcome,[13],inactive
same,outcome,[14],inactive
same,outcome,[15],inactive
same,outcome,[16],inactive
same,outcome,[17],inactive
CCNc1cccc(C)c1,outcome,[1],inactive
same,outcome,[2],inactive
same,outcome,[3],inactive
same,outcome,[4],inactive
same,outcome,"TIMP1, TIMP1 (gene 7076)",inactive
same,outcome,[5],inactive
same,outcome,[6],inactive
same,outcome,[7],inactive
same,outcome,[8],inactive
same,outcome,[9],inactive
same,outcome,[10],inactive
same,outcome,[11],inactive
same,outcome,[12],inactive
same,outcome,[18],inactive
same,outcome,[13],inactive
same,outcome,[14],inactive
same,outcome,[15],inactive
same,outcome,[16],inactive
same,outcome,[17],inactive
Cc1oc(-c2ccccc2)nc1CCOc1cccc2c1ccn2CCC(=O)O,outcome,[1],inactive
same,AC50,[2],82.4 µM (active)
same,AC50,[3],90.5 µM (active)
same,AC50,[4],16.9 µM (active)
same,outcome,"TIMP1, TIMP1 (gene 7076)",inactive
same,outcome,[5],inactive
same,AC50,[6],79.1 µM (active)
same,AC50,[7],80.1 µM (active)
same,AC50,[8],90.9 µM (active)
same,AC50,[9],79.8 µM (active)
same,outcome,[10],inactive
same,AC50,[11],81.4 µM (active)
same,outcome,[18],inactive
same,AC50,[13],68.6 µM (active)
same,outcome,[14],inactive
same,outcome,[15],inactive
same,outcome,[16],inactive
same,outcome,[17],inactive
CN[C@H]1CC[C@@H](c2ccc(Cl)c(Cl)c2)c2ccc(S(N)(=O)=O)cc21,AC50,[1],50 µM (active)
same,outcome,[2],inactive
same,AC50,[3],87.6 µM (active)
same,outcome,[19],inactive
same,outcome,"TIMP1, TIMP1 (gene 7076)",inactive
same,outcome,[5],inactive
same,outcome,[6],inactive
same,AC50,[7],87.6 µM (active)
same,AC50,[8],37 µM (active)
same,AC50,[9],74.2 µM (active)
same,outcome,[10],inactive
same,AC50,[11],36.9 µM (active)
same,AC50,[18],78.4 µM (active)
same,AC50,[13],87 µM (active)
same,AC50,[14],71.7 µM (active)
same,AC50,[15],86.1 µM (active)
same,AC50,[16],61.9 µM (active)
same,AC50,[17],82.5 µM (active)
Cc1nc(-c2ccc3c(c2)CCN(CCC2CCC(NC(=O)/C=C/c4ccc(F)cc4)CC2)CC3)no1 (stereo not drawn),outcome,[1],inactive
same,outcome,[2],inactive
same,outcome,[3],inactive
same,outcome,[4],inactive
same,outcome,"TIMP1, TIMP1 (gene 7076)",inactive
same,outcome,[5],inactive
same,outcome,[6],inactive
same,outcome,[7],inactive
same,outcome,[8],inactive
same,outcome,[9],inactive
same,outcome,[10],inactive
same,outcome,[11],inactive
same,outcome,[12],inactive
same,outcome,[18],inactive
same,outcome,[13],inactive
same,outcome,[15],inactive
same,outcome,[16],inactive
same,AC50,[17],37.9 µM (active)
Cc1ccc2ncccc2c1,outcome,[1],inactive
same,outcome,[2],inactive
same,outcome,[3],inactive
same,outcome,[4],inactive
same,outcome,"TIMP1, TIMP1 (gene 7076)",inactive
same,outcome,[5],inactive
same,outcome,[6],inactive
same,outcome,[7],inactive
same,outcome,[8],inactive
same,outcome,[9],inactive
same,outcome,[10],inactive
same,outcome,[11],inactive
same,outcome,[12],inactive
same,outcome,[13],inactive
same,outcome,[15],inactive
same,outcome,[16],inactive
same,outcome,[17],inactive
CCCCCCC(=O)OCC,outcome,[1],inactive
same,outcome,[2],inactive
same,outcome,[3],inactive
same,outcome,[4],inactive
same,outcome,"TIMP1, TIMP1 (gene 7076)",inactive
same,outcome,[5],inactive
same,outcome,[6],inactive
same,outcome,[7],inactive
same,outcome,[8],inactive
same,outcome,[9],inactive
same,outcome,[10],inactive
same,outcome,[11],inactive
same,outcome,[12],inactive
same,outcome,[13],inactive
same,outcome,[15],inactive
